From PubChem BioAssay (NCATS)
Records with an inconclusive call do not appear. Active and inactive are the calls of the source. Unless noted, calls come from the whole dose curve; as a rule, active = well fitted curve in the direction sought with a large enough effect; inconclusive = small, poorly fitted or top-dose-only effect, or another doubt; inactive = no such curve, though single readings can be large; an effect the other way counts as inactive or inconclusive.

Tests used:
[1] = Inducers of the Endoplasmic Reticulum Stress Response (ERSR) in human glioma: Validation (AID 504836)
Outline: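 ERSR induction read as luciferase luminescence (Bright-Glo, 10 min at room temperature) in stably transfected human U87-MG glioma cells exposed to compounds for 16 h, using GRP78 as sensor.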

[2] = qHTS for Inhibitors of the Functional Ribonucleoprotein Complex (vRNP) of Lassa (LASV) Arenavirus: LASV Primary Screen - GLuc reporter signal (AID 1347082; calls by dose curve; tested in HEK293 reporter line; note: series mostly up to about 57 µM; nearly all actives have a fitted effect of over 60% in size)
[3] = qHTS for Inhibitors of the Functional Ribonucleoprotein Complex (vRNP) of Lassa (LASV) Arenavirus: Viability assay - alamar blue signal for LASV Primary Screen (AID 1347083; calls by dose curve; tested in HEK293 reporter line; note: series mostly up to about 57 µM; nearly all actives have a fitted effect of over 80% in size)
[4] = qHTS for Inhibitors of the Functional Ribonucleoprotein Complex (vRNP) of Lymphocytic Choriomeningitis Arenaviruses (LCMV): Viability assay - alamar blue signal for LCMV Primary Screen (AID 1347085; calls by dose curve; tested in HEK293 reporter line; note: series mostly up to about 57 µM; nearly all actives have a fitted effect of over 80% in size)
[5] = target: Nucleoprotein (Lymphocytic choriomeningitis virus (strain Armstrong)) (UniProt P09992); assay: qHTS for Inhibitors of the Functional Ribonucleoprotein Complex (vRNP) of Lymphocytic Choriomeningitis Arenaviruses (LCMV): LCMV Primary Screen - GLuc reporter signal (AID 1347086; calls by dose curve; note: series mostly up to about 57 µM; nearly all actives have a fitted effect of over 70% in size)
Sequence of Nucleoprotein (Lymphocytic choriomeningitis virus (strain Armstrong)) (P09992 whole entry, looked up): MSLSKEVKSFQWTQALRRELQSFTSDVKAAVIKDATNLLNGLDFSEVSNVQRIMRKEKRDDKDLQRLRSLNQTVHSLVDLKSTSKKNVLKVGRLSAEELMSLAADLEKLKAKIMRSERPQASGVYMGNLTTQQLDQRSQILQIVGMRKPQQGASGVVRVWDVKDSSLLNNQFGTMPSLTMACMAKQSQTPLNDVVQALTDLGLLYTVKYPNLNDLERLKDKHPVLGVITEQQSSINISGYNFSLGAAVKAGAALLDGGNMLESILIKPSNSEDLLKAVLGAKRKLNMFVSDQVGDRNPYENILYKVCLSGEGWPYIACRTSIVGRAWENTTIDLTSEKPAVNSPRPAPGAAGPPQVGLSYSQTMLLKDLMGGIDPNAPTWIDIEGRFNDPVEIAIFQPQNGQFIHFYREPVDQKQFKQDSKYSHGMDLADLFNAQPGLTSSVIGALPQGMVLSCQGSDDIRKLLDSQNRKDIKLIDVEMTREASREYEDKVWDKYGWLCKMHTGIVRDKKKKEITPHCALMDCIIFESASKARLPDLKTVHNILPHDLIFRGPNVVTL

[6] = target: Alpha-galactosidase (Coffea arabica) (UniProt Q42656); assay: Counterscreen for Glucocerebrosidase Inhibitors: qHTS Assay for Coffee Bean alpha-Galactosidase at pH 4.5 (AID 957); note: series mostly up to about 77 µM
Sequence of Alpha-galactosidase (Coffea arabica) (Q42656 whole entry, looked up): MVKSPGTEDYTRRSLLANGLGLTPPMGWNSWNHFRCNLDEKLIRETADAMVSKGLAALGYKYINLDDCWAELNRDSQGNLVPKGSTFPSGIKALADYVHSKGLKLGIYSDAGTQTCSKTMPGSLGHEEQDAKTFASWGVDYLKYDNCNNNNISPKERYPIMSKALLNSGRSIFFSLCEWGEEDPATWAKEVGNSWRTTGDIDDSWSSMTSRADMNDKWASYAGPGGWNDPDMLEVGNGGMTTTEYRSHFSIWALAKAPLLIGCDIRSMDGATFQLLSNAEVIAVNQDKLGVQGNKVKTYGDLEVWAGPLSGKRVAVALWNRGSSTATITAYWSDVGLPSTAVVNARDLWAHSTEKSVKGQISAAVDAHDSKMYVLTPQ
Outline: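 Coffee bean enzyme (2 nM) with 80 uM 4-methylumbelliferyl alpha-D-galactopyranoside in 50 mM citric acid, 0.005% Tween-20, pH 4.5, 20 min at room temperature; compounds 0.7 nM–77 uM. Stopped at pH 10, fluorescence 365/440 nm; AC50 from Hill fits.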

[7] = target: Alpha-galactosidase (Coffea arabica) (UniProt Q42656); assay: Counterscreen for Glucocerebrosidase Inhibitors: qHTS Assay for Coffee Bean alpha-Galactosidase at pH 5.9 (AID 998)
Outline: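 Compounds were titrated from 0.7 nM to 77 uM against green coffee bean alpha-galactosidase (2 nM) using 80 uM fluorogenic 4-methylumbelliferyl substrate. After 20 min at room temperature, reactions were stopped at pH 10 and read by fluorescence.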

[8] = target: Arylsulfatase A (Homo sapiens) (UniProt P15289); assay: qHTS screen for enhancers of Arylsulfatase A (ASA1): LOPAC Validation Assay (AID 720538)
Sequence of Arylsulfatase A (Homo sapiens) (P15289 whole entry, looked up): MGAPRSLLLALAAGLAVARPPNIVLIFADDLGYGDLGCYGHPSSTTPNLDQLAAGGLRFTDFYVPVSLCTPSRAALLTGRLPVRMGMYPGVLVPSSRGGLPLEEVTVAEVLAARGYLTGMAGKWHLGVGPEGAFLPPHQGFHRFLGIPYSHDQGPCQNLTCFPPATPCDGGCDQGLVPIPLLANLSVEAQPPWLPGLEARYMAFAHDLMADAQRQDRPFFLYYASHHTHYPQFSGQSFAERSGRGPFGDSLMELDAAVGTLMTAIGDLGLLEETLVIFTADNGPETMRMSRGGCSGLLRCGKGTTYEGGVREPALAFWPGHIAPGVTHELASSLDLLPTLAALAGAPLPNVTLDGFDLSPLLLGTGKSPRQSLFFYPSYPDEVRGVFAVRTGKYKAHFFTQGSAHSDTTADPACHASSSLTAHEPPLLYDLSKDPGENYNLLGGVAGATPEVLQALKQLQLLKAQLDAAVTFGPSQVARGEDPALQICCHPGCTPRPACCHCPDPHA
Outline: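 SV40-transformed fibroblasts from an MLD patient (ASA-I179S) were treated with compound for 48 h at 37 C. They were then lysed with 0.5 mM pNCS substrate (final) for 14 h at room temperature and stopped with NaOH; signal read by fluorescence (Ex 525/Em 598 nm), with increase denoting enhanced activity.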

[9] = target: Ubiquitin carboxyl-terminal hydrolase 1 (Homo sapiens) (UniProt O94782); assay: Inhibitors of USP1/UAF1: Pilot qHTS (AID 504865);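 note: rhodamine fluorescence freed from ubiquitin-rhodamine substrate followed over time; top concentration of the series differs between compounds; nearly all actives have a fitted effect of over 35% in size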
Sequence of Ubiquitin carboxyl-terminal hydrolase 1 (Homo sapiens) (O94782 whole entry, looked up): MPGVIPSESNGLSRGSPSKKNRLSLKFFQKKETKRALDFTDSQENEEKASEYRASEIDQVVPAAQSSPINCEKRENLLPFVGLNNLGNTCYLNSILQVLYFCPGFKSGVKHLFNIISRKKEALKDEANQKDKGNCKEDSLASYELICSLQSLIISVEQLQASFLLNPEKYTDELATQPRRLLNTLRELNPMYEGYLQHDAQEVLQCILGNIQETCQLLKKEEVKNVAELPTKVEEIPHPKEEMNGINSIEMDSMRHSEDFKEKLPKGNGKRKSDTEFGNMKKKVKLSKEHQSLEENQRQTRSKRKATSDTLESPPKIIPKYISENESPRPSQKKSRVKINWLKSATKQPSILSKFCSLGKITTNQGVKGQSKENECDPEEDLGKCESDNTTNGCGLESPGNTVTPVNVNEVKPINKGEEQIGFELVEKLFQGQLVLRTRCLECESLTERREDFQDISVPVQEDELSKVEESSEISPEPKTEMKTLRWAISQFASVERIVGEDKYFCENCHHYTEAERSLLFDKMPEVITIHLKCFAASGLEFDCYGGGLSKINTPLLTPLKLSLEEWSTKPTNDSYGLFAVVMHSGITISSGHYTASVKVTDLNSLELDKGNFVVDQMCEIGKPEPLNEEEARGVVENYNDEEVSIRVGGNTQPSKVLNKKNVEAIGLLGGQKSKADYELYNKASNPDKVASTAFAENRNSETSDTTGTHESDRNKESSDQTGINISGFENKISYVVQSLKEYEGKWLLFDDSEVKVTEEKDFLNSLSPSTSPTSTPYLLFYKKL
Outline: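 USP1/UAF1 complex at 1 nM preincubated 15 min at room temperature with compound, then Ub-Rho substrate added at 150 nM final. Fluorescence (480/540 nm) read kinetically in 50 mM HEPES pH 7.8, 0.5 mM EDTA, 1 mM TCEP, 0.1 mg/ml BSA, 0.01% Tween-20.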

Measured: Potency

COc1cccc2c1[C@@H]1CN(CCCCn3c(=O)[nH]c4c(sc5ncc(-c6ccccc6)nc54)c3=O)C[C@@H]1CO2
inactive: [1] | [2] | [3] | [4] | [5]

Nc1ncnc2c1ncn2[C@@H]1O[C@H](COP(=O)(O)OP(=O)(O)OP(=O)(O)OP(=O)(O)OC[C@@H]2O[C@H](n3cnc4c(N)ncnc43)[C@@H](O)[C@H]2O)[C@@H](O)[C@H]1O
inactive: [1] | [2] | [3] | [4] | [5]

CCN(CC)CCNC(=O)c1ccc(NS(C)(=O)=O)cc1
inactive: [1] | [2] | [3] | [4] | [5]

C[C@H](Cc1ccccc1)Nc1ncnc2c1ncn2[C@@H]1O[C@H](CO)[C@@H](O)[C@H]1O
inactive: [1] | [2] | [3] | [4] | [5]

Nc1nc2c(nc(Br)n2C2OC3COP(=O)(O)O[C@@H]3C2O)c(=O)[nH]1 (stereo not given in full)
inactive: [1] | [2] | [3] | [4] | [5]

C[C@](Cc1ccc(O)c(O)c1)(NN)C(=O)O
inactive: [1] | [2] | [3] | [4] | [5]

C[C@H]1CC2C3CCC4=CC(=O)C=C[C@]4(C)[C@@]3(Cl)[C@@H](O)C[C@]2(C)[C@@]1(O)C(=O)CO (stereo not given in full)
inactive: [1] | [2] | [3] | [4] | [5]

Cc1nn(-c2ccccc2)c(C)c1/C=N/N1CCN(Cc2ccccc2)CC1
inactive: [1] | [2] | [3] | [4] | [5]

CCCCCCCCCCC(C)(C)C(=O)Nc1c(OC)cc(OC)cc1OC
inactive: [1] | [2] | [3] | [4] | [5]

N[C@H](C(=O)O)[C@H]1C[C@@H]1C(=O)O
inactive: [1] | [2] | [3] | [4] | [5]

C=CC(=O)c1ccc(CCCCCC)cc1
inactive: [1] | [2] | [3] | [4] | [5]

CCCn1c(=O)c(C)cn2nc(N)nc12
inactive: [1] | [2] | [3] | [4] | [5]

NCC(O)C1CCCCCCC1 (stereo not given)
inactive: [1] | [2] | [3] | [4] | [5]

CNC(=O)[C@H]1O[C@@H](n2cnc3c(NCc4cccc(I)c4)ncnc32)[C@H](O)[C@@H]1O
inactive: [1] | [2] | [3] | [4] | [5]

Cc1nc2sccn2c(=O)c1CCN1CCC(=C(c2ccccc2)c2ccc(F)cc2)CC1
inactive: [1] | [2] | [3] | [4] | [5]

CNC(=O)[C@H]1O[C@@H](n2cnc3c(NCc4ccc(N)cc4)ncnc32)[C@H](O)[C@@H]1O
inactive: [1] | [2] | [3] | [4] | [5]

O=C1NC(=O)/C(=C/c2ccc3c(c2)OC(F)(F)O3)S1
inactive: [1] | [2] | [3] | [4] | [5]

OC[C@H]1O[C@@H](n2cnc3c(Nc4ccccc4)ncnc32)[C@H](O)[C@@H]1O
inactive: [1] | [2] | [3] | [4] | [5]

COc1cc2nc(N3CCN(C(=O)OCc4ccccc4)C(C(=O)NC(C)(C)C)C3)nc(N)c2cc1OC (stereo not given)
inactive: [1] | [2] | [3] | [4] | [5]

Cc1cccc(/C=C/c2ccccc2)n1
inactive: [1] | [2] | [3] | [4] | [5]

Oc1cc2c(c(Cl)c1O)CCNCC2c1ccccc1 (stereo not given)
inactive: [1] | [2] | [3] | [4] | [5]

Cc1cc(Cn2cnc3c2C[C@@H](C(=O)O)N(C(=O)C(c2ccccc2)c2ccccc2)C3)ccc1N
inactive: [1] | [2] | [3] | [4] | [5]

O=c1[nH]c(=S)[nH]c(-c2ccccc2)c1Cc1c(O)ccc2ccccc12
inactive: [1] | [2] | [3] | [4] | [5]

CN1Cc2sccc2C(c2ccc(O)c(O)c2)C1 (stereo not given)
inactive: [1] | [2] | [3] | [4] | [5]

CCc1ccc2c(-c3cccc(Cl)c3)nc(=O)n(CC)c2n1
inactive: [1] | [2] | [3] | [4] | [5]

CCCCC#Cc1nc(NC)c2ncn([C@@H]3O[C@H](CO)[C@@H](O)[C@H]3O)c2n1
inactive: [1] | [2] | [3] | [4] | [5]

N[C@@H](CCC(=O)N[C@H](CSN=O)C(=O)NCC(=O)O)C(=O)O
inactive: [1] | [2] | [3] | [4] | [5]

Nc1nc(SCc2ccc([N+](=O)[O-])cc2)c2ncn([C@@H]3O[C@H](CO)[C@@H](O)[C@H]3O)c2n1
inactive: [1] | [2] | [3] | [4] | [5]

Nc1ncnc2c1c(I)cn2[C@@H]1C[C@H](N)[C@@H](O)[C@H]1O
inactive: [1] | [2] | [3] | [4] | [5]

CSc1nc(N)c2ncn([C@@H]3O[C@H](COP(=O)(O)OP(=O)(O)O)C(O)[C@H]3O)c2n1 (stereo not given in full)
inactive: [1] | [2] | [3] | [4] | [5]

NC[C@H]1O[C@@H](n2cnc3c(N)ncnc32)[C@H](O)[C@@H]1O
inactive: [1] | [2] | [3] | [4] | [5]

COc1ccc2c(c1)CCC1C2CC[C@@]2(C)C1CC[C@@H]2NCCCCCCN1C(=O)CCC1=O (stereo not given in full)
inactive: [1] | [2] | [3] | [4] | [5]

O=C1/C(=C/c2ccsc2)CC/C1=C\c1cccs1
inactive: [1] | [2] | [3] | [4] | [5]

COc1ccc(CCn2nnnc2C2(c3ccc(C)cc3)CC2)cc1
inactive: [1] | [2] | [3] | [4] | [5]

C[N+](C)(C)CCOP(=O)(O)OP(=O)([O-])OC[C@H]1O[C@@H](n2ccc(N)nc2=O)[C@H](O)[C@@H]1O
inactive: [1] | [2] | [3] | [4] | [5]

CN1CCc2cc(Cl)c(O)cc2[C@@H](c2ccccc2)C1
inactive: [1] | [2] | [3] | [4] | [5]

CN1C2CCCC1CC(NC(=O)c1nn(C)c3ccccc13)C2 (stereo not given)
inactive: [1] | [2] | [3] | [4] | [5]

CC(N)(Cc1ccc(O)cc1)C(=O)O (stereo not given)
inactive: [1] | [2] | [3] | [4] | [5]

CN1CC(O)C(O)C(O)C1CO (stereo not given)
inactive: [1] | [2] | [3] | [4] | [5]

CC(C)[C@@H]1CC[C@@H](C)C[C@@H]1P(=O)(c1ccccc1)c1ccccc1
inactive: [1] | [2] | [3] | [4] | [5]

CCCC1(C)C(C#N)(C#N)C1(C#N)C#N
inactive: [1] | [2] | [3] | [4] | [5]

CN=c1nc(-c2ccccc2)n(-c2ccccc2)s1
not listed: [8] | [9]
inactive: all other assays above

O=c1ccn([C@@H]2O[C@H](COP(=O)(O)OP(=O)(O)O)[C@@H](O)[C@H]2O)c(=O)[nH]1
inactive: [1] | [2] | [3] | [4] | [5]

O=C(O)CCC/C=C\C[C@@H]1[C@@H](/C=C/[C@H](O)C2Cc3ccccc3C2)[C@@H](F)C[C@@H]1O
inactive: [1] | [2] | [3] | [4] | [5]

OCC1O[C@H]([S-])[C@H](O)[C@@H](O)[C@@H]1O.[Au+] (stereo not given in full)
inactive: [1] | [2] | [3] | [4] | [5]

O=c1cc(-c2ccccc2F)[nH]c2cc3c(cc12)OCO3
inactive: [1] | [2] | [3] | [4] | [5]

CN(CC[C@@H](Oc1ccc(C(F)(F)F)cc1)c1ccccc1)CC(=O)O
inactive: [1] | [2] | [3] | [4] | [5]

CC(=O)SC1CC2=CC(=O)CC[C@]2(C)C2CC[C@@]3(C)C(CC[C@@]34CCC(=O)O4)C12 (stereo not given in full)
inactive: [1] | [2] | [3] | [4] | [5]

N#C/C(=C\c1ccc(-c2cc(Cl)ccc2Cl)o1)C(=O)Nc1cccc2ncccc12
inactive: [1] | [2] | [3] | [4] | [5]

CCc1c(C(=O)NCCc2ccc(N3CCCCC3)cc2)[nH]c2ccc(Cl)cc12
inactive: [1] | [2] | [3] | [4] | [5]

CCCCCCCCc1ccc(-c2ccc(C(=O)O)cc2)cc1
inactive: [1] | [2] | [3] | [4] | [5]

Cc1nc2n(c(=O)c1CCN1CCC(c3noc4cc(F)ccc34)CC1)CCCC2O (stereo not given)
inactive: [1] | [2] | [3] | [4] | [5]

NC(=O)C1=CN(C2OC(COP(=O)(O)OP(=O)(O)OC[C@H]3O[C@@H](n4cnc5c(N)ncnc54)[C@H](OP(=O)(O)O)[C@@H]3O)C(O)C2O)C=CC1 (stereo not given in full)
inactive: [1] | [2] | [3] | [4] | [5]

NC(=S)NCCC[C@H](N)C(=O)O
inactive: [1] | [2] | [3] | [4] | [5]

CCCCCCC(=O)OC1CC(C)(C)NC(C)(C)C1
not listed: [6] | [7] | [9]
inactive: all other assays above

NCC1OC(O[C@H]2[C@H](O)[C@@H](OC3C(O)C(N)CC(N)C3OC3OC(CO)C(O)C(O)C3N)O[C@@H]2CO)C(N)C(O)C1O (stereo not given in full)
not listed: [6] | [7]
inactive: all other assays above
